The panel holds about 79,000 compounds, 15% with a hit somewhere; the sample as a whole holds those more often. Activity calls are given as the source filed them. Rule as the data show it: active = growth inhibition above about 70%; inactive = the rest.
Assay: NCI Yeast Anticancer Drug Screen. Data for the mgt1 strain (AID 153)
Conditions: S. cerevisiae mgt1 mutant growth inhibition, hits give high values
Procedure: Growth inhibition of yeast strains with defined genetic alterations is measured as a screen for potential anti-cancer activity. Selected strains with alterations in DNA damage repair or cell cycle control were exposed to compounds and growth inhibition was measured relative to vehicle treated controls. The strain used in this assay is mgt1

Measured: growth inhibition

O=C(NCCNCCNC(=O)c1cc(-c2ccccc2)nc2ccccc12)c1cc(-c2ccccc2)nc2ccccc12
inactive: at 1.2 µM -2% | at 3.7 µM -1% | at 11.0 µM -2% | at 33.0 µM 0% | at 100.0 µM 1%

Cc1cc(Cl)ccc1NC(=O)/C(Cl)=C(/Cl)C(=O)O
active: at 100.0 µM 100%
inactive: at 1.2 µM 0% | at 3.7 µM 5% | at 11.0 µM 8% | at 33.0 µM 29%

CSc1nc(-c2ccccc2)nc(=[N+]2CCOCC2)s1
active: at 33.0 µM 87% | at 100.0 µM 98%
inactive: at 1.2 µM 3% | at 3.7 µM 11% | at 11.0 µM 31%

CC/C(=C(\c1ccccc1)c1ccc(OCC[N+](C)(C)C)cc1)c1ccccc1
active: at 11.0 µM 99% | at 33.0 µM 99% | at 100.0 µM 99%
inactive: at 1.2 µM -1% | at 3.7 µM 55%

O=C(Oc1ccc([N+](=O)[O-])cc1)c1ccc([N+](=O)[O-])cc1
inactive: at 1.2 µM 0% | at 3.7 µM 1% | at 11.0 µM 2% | at 33.0 µM 9% | at 100.0 µM 13%

Cc1ccc(NC(=O)CCC(=O)C(C)C(=O)c2ccccc2)c(C)c1 (stereo not given)
inactive: at 1.2 µM 0% | at 3.7 µM 5% | at 11.0 µM 1% | at 33.0 µM 0% | at 100.0 µM -5%

CN(CCOc1ccc(Cl)cc1)CCOc1ccc(Cl)cc1
active: at 33.0 µM 98% | at 100.0 µM 99%
inactive: at 1.2 µM 3% | at 3.7 µM 13% | at 11.0 µM 57%

Cc1nc2sc3c(c2c(=O)o1)CCCC3
inactive: at 1.2 µM -1% | at 3.7 µM -1% | at 11.0 µM 18% | at 33.0 µM -2% | at 100.0 µM 7%
